Experimental data reported in PubChem BioAssay (EPA / NIEHS).
Inconclusive results are not listed. Calls of active or inactive are those of the source. Rule for the calls, unless noted: active = hit-call score of the fitted dose curve at least 0.9, where 1 is the maximum; inconclusive = response in the unintended direction; inactive = score below 0.9.

Tests used:
[1] = read-out: glucuronosyltransferase (UGT1A1), UGT1A1 (gene 54658); assay: CLD_UGT1A1_24hr: CellzDirect (CLD) Gene Expression Assay for glucuronosyltransferase (UGT1A1) at 24 hours (AID 2283696)
Outline: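 Primary human hepatocytes from two donor preparations were dosed (0.2% DMSO vehicle) and harvested at 24 h; UGT1A1 mRNA induction was quantified by chemiluminescent qNPA, fitted as gain relative to DMSO.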

[2] = read-out: Cytochrome P450 3A4 (Homo sapiens) (UniProt P08684); assay: CLD_CYP3A4_48hr: CellzDirect (CLD) Gene Expression Assay for xenobiotic metabolism (CYP3A4) at 48 hours (AID 2283698)
Procedure: (§1) CLD_48hr is a cell-based, multiplexed-readout assay that uses hepatocyte, a human liver primary cell, with measurements taken at 48 hours after chemical dosing in a 96-well plate.CLD_CYP3A4_48hr is one of 16 assay component(s) measured or calculated from the CLD_48hr assay. It is designed to make measurements of mRNA induction, a form of inducible reporter, as detected with chemiluminescence signals by Quantitative Nuclease Protection Assay (qNPA) technology.Data from the assay component CLD_CYP3A4_48hr was analyzed at the endpoint, CLD_CYP3A4_48hr, in the positive analysis fitting direction relative to DMSO as the negative control and baseline of activity. Using a type of inducible reporter, gain-of-signal activity can be used to understand changes in the reporter gene as they relate to the gene CYP3A4. Furthermore, this assay endpoint can be referred to as a primary readout. To generalize the intended target to other relatable targets, this assay endpoint is annotated to the cyp intended target family, where subfamily is xenobiotic metabolism.
(§2) Human hepatocyte cultures were treated daily for two consecutive days with fresh dosing solutions containing appropriate concentrations of the 320 ToxCast chemicals (chemical identities were blinded to CellzDirect and other ToxCast collaborators), vehicle control (0.2% DMSO), and positive control inducers as summarized in Table 1. Due to the large number of treatment groups and chemicals examined, the ToxCast chemicals were divided into two groups (spanning two independent cultures of hepatocytes from separate donor preparations (Hu778: ToxCast plates 1 and 2; Hu776: ToxCast plates 3 and 4). Each preparation of human hepatocyte cultures was treated with respective vehicle control, medium only control, set of six positive controls/reference chemicals for the five hepatic receptor pathways, and a subset of eight of the ToxCast chemicals (indoxacarb, pyrithiobac-sodium, norflurazon, cyhalofop-butyl, methomyl, thiram, acetochlor, and propiconazole). These replicate data, coupled with internal replicates designed within the blinded ToxCast chemical library, provided additional data to evaluate interindividual differences between hepatocyte preparations and their potential impact on chemical profiles.Cell morphology and integrity were evaluated using phase-contrast microscopy as an indicator of hepatocyte cell health (Tyson & Green, 1987). Cultures for each treatment group (i.e., media, vehicle [0.2% DMSO], positive control inducers [multiple concentrations], and the ToxCast chemicals [multiple concentrations]) were observed and cell morphology was assessed relative to vehicle control cultures at each harvest time point (0, 6, 24, or 48 h). […] Images were evaluated at the conclusion of the study to assess changes in cell integrity and account for the effects of chemical exposure on uncharacteristic changes in concentration-dependent gene expression profiles. The results from these determinations of apparent cytotoxicity were annotated (yes/no) alongside the corresponding qNPA data for reference.At the conclusion of each treatment period, hepatocyte cultures (96-well) were washed with 1 volume of HBSS, lysed by addition of 25 ul ArrayPlate lysis buffer (HTG, Tucson, AZ), and 70 ul/well of Denaturation Oil, denatured by incubation at 95C for 10 min, and frozen at approximately -70C until analysis by nuclease protection assay (qNPA) (Roberts et al., 2007). […]

[3] = read-out: Cytochrome P450 2B6 (Homo sapiens) (UniProt P20813); assay: CLD_CYP2B6_48hr: CellzDirect (CLD) Gene Expression Assay for xenobiotic metabolism (CYP2B6) at 48 hours (AID 2283699);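 note: actives raise transcript level above DMSO so potency reflects induction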
Procedure: as §1, with “plate.CLD_CYP2B6_48hr” for “plate.CLD_CYP3A4_48hr”, “CLD_CYP2B6_48hr” for “CLD_CYP3A4_48hr”, “CLD_CYP2B6_48hr,” for “CLD_CYP3A4_48hr,”, “CYP2B6.” for “CYP3A4.”
Human hepatocyte cultures were treated daily for two consecutive days with fresh dosing solutions containing appropriate concentrations of the 320 ToxCast chemicals (chemical identities were blinded to CellzDirect and other ToxCast collaborators), vehicle control (0.2% DMSO), and positive control inducers as summarized in Table 1. […] These replicate data, coupled with internal replicates designed within the blinded ToxCast chemical library, provided additional data to evaluate interindividual differences between hepatocyte preparations and their potential impact on chemical profiles.Cell morphology and integrity were evaluated using phase-contrast microscopy as an indicator of hepatocyte cell health (Tyson & Green, 1987). Cultures for each treatment group (i.e., media, vehicle [0.2% DMSO], positive control inducers [multiple concentrations], and the ToxCast chemicals [multiple concentrations]) were observed and cell morphology was assessed relative to vehicle control cultures at each harvest time point (0, 6, 24, or 48 h). […] Images were evaluated at the conclusion of the study to assess changes in cell integrity and account for the effects of chemical exposure on uncharacteristic changes in concentration-dependent gene expression profiles. […]

[4] = read-out: Cytochrome P450 2C9 (Homo sapiens) (UniProt P11712); assay: CLD_CYP2C9_48hr: CellzDirect (CLD) Gene Expression Assay for xenobiotic metabolism (CYP2C9) at 48 hours (AID 2283701; active = hit-call score of the fitted dose curve at least 0.9, where 1 is the maximum; inactive = score below 0.9)
Procedure: (§3) CLD_48hr is a cell-based, multiplexed-readout assay that uses hepatocyte, a human liver primary cell, with measurements taken at 48 hours after chemical dosing in a 96-well plate.CLD_CYP2C9_48hr is one of 16 assay component(s) measured or calculated from the CLD_48hr assay. It is designed to make measurements of mRNA induction, a form of inducible reporter, as detected with chemiluminescence signals by Quantitative Nuclease Protection Assay (qNPA) technology.Data from the assay component CLD_CYP2C9_48hr was analyzed at the endpoint, CLD_CYP2C9_48hr, in the positive analysis fitting direction relative to DMSO as the negative control and baseline of activity. […] Furthermore, this assay endpoint can be referred to as a primary readout. […]
(§4) Human hepatocyte cultures were treated daily for two consecutive days with fresh dosing solutions containing appropriate concentrations of the 320 ToxCast chemicals (chemical identities were blinded to CellzDirect and other ToxCast collaborators), vehicle control (0.2% DMSO), and positive control inducers as summarized in Table 1. […] Cultures for each treatment group (i.e., media, vehicle [0.2% DMSO], positive control inducers [multiple concentrations], and the ToxCast chemicals [multiple concentrations]) were observed and cell morphology was assessed relative to vehicle control cultures at each harvest time point (0, 6, 24, or 48 h). […]

[5] = read-out: xenobiotic metabolism (CYP1A2), CYP1A2 (gene 1544); assay: CLD_CYP1A2_48hr: CellzDirect (CLD) Gene Expression Assay for xenobiotic metabolism (CYP1A2) at 48 hours (AID 2283703)
Procedure: as §1, with “plate.CLD_CYP1A2_48hr” for “plate.CLD_CYP3A4_48hr”, “CLD_CYP1A2_48hr” for “CLD_CYP3A4_48hr”, “CLD_CYP1A2_48hr,” for “CLD_CYP3A4_48hr,”, “CYP1A2.” for “CYP3A4.”
as §2

[6] = read-out: Broad substrate specificity ATP-binding cassette transporter ABCG2 (Homo sapiens) (UniProt Q9UNQ0); assay: CLD_ABCG2_48hr: CellzDirect (CLD) Gene Expression Assay for ABC Transporter (ABCG2) at 48 hours (AID 2283704)
Outline: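 Primary human hepatocytes from two donors, dosed daily for 2 days, 0.2% DMSO vehicle, several concentrations. ABCG2 mRNA at 48 h by qNPA chemiluminescence, gain fitted versus DMSO; cytotoxicity flagged by morphology.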

[7] = read-out: xenobiotic metabolism (CYP1A1), CYP1A1 (gene 1543); assay: CLD_CYP1A1_48hr: CellzDirect (CLD) Gene Expression Assay for xenobiotic metabolism (CYP1A1) at 48 hours (AID 2283705)
Outline: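 Primary human hepatocytes from two donors dosed daily for two days at multiple concentrations, 0.2% DMSO vehicle; CYP1A1 mRNA induction at 48 h by qNPA chemiluminescence. Cytotoxicity noted by phase-contrast morphology.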

[8] = CLD_ACTIN_48hr: CellzDirect (CLD) Gene Expression Assay for Baseline Control (Actin) at 48 hours (AID 2283702)
Outline: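 Primary human hepatocytes (two donor preparations) dosed daily for two days with ToxCast chemicals at multiple concentrations versus 0.2% DMSO vehicle; harvested at 48 h. Actin mRNA measured as a background control by quantitative nuclease protection assay with chemiluminescence.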

[9] = read-out: Cytochrome P450 2C19 (Homo sapiens) (UniProt P33261); assay: CLD_CYP2C19_48hr: CellzDirect (CLD) Gene Expression Assay for xenobiotic metabolism (CYP2C19) at 48 hours (AID 2283700);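 note: fitted upward so actives raise CYP2C19 mRNA above the 0.2% DMSO vehicle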
Outline: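 Primary human hepatocytes (two donor preparations) dosed daily for two days, harvested at 48 h; CYP2C19 mRNA induction measured by qNPA chemiluminescence. Gain-of-signal fitted relative to 0.2% DMSO vehicle as baseline.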

[10] = read-out: ABC Transporter (ABCB11), ABCB11 (gene 8647); assay: CLD_ABCB11_48hr: CellzDirect (CLD) Gene Expression Assay for ABC Transporter (ABCB11) at 48 hours (AID 2283697)
Procedure: as §3, with “plate.CLD_ABCB11_48hr” for “plate.CLD_CYP2C9_48hr”, “CLD_ABCB11_48hr” for “CLD_CYP2C9_48hr”, “CLD_ABCB11_48hr,” for “CLD_CYP2C9_48hr,”
as §4

Measured: AC50

Sequence of Cytochrome P450 3A4 (Homo sapiens) (P08684 whole entry, looked up): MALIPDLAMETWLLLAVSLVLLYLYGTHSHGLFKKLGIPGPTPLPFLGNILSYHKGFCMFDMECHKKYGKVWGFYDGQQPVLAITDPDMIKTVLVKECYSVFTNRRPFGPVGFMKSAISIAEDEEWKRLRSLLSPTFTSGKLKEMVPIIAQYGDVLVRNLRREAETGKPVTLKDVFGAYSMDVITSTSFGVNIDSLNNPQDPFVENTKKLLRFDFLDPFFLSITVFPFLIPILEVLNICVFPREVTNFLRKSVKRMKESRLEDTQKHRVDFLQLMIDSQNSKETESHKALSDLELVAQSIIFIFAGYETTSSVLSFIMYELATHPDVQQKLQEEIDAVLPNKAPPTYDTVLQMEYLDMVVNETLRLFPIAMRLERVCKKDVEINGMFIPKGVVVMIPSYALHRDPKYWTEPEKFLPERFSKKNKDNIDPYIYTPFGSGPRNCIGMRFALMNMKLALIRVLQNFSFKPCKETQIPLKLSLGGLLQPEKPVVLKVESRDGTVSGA
Sequence of Broad substrate specificity ATP-binding cassette transporter ABCG2 (Homo sapiens) (Q9UNQ0 whole entry, looked up): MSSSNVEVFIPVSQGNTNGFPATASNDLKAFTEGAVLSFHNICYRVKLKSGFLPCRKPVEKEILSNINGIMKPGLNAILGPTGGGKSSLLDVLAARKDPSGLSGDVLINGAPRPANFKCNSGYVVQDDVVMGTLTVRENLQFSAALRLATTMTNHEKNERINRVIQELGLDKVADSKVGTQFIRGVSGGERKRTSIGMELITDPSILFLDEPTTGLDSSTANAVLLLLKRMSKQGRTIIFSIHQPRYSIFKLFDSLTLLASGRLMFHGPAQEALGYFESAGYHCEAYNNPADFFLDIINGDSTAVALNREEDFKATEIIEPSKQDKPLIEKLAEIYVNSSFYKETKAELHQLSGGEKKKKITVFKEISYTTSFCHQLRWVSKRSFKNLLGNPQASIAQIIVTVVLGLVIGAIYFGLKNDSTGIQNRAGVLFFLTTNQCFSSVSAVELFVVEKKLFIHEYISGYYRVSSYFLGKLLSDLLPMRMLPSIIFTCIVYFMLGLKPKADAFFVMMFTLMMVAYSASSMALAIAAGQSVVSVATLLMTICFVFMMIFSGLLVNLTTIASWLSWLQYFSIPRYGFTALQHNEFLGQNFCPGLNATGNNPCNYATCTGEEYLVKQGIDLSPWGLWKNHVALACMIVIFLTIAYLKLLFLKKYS
Sequence of Cytochrome P450 2C19 (Homo sapiens) (P33261 whole entry, looked up): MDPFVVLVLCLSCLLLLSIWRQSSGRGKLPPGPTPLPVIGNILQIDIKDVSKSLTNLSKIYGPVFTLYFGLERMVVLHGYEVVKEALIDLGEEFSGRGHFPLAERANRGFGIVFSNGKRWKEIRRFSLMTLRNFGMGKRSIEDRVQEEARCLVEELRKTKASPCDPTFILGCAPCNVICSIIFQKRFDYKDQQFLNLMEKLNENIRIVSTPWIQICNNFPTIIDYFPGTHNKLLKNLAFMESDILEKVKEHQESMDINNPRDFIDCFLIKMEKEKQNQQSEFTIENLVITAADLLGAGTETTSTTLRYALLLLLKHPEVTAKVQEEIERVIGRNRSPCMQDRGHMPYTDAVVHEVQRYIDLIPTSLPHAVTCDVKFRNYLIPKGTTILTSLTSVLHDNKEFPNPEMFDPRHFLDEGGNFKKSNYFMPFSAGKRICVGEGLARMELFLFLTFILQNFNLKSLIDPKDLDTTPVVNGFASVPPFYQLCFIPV

CCC(C)(CC)c1cc(NC(=O)c2c(OC)cccc2OC)on1
active: [2] 0.126 µM | [3] 0.26 µM | [5] 4.25 µM | [7] 3.98 µM
inactive: [1] | [4] | [6]

CCNc1nc(NC(C)C)nc(SC)n1
inactive: [1] | [8] | [5] | [6]
active: [2] 5.88 µM | [3] 1.9 µM | [7] 9.24 µM

Cc1ccccc1CO[C@@H]1C[C@@]2(C(C)C)CC[C@]1(C)O2
active: [1] 5.18 µM | [2] 10.4 µM | [3] 4.16 µM | [5] 11.5 µM
inactive: [9] | [6] | [7]

CN(C)c1nc(=O)n(C2CCCCC2)c(=O)n1C
inactive: [1] | [10] | [2] | [8] | [5]

CCSC(=O)N(CC)C1CCCCC1
inactive: [1] | [10] | [9] | [4] | [5]
active: [2] 0.000988 µM | [3] 0.000515 µM
